Test [1] is described as follows: qHTS RealTime-Glo MT Cell Viability Assay in HEK293 cells - 0 hour (AID 1224880). Further: nearly all actives have a fitted effect of over 45% in size. Further: potency means the concentration at half of the fitted maximal effect. On activity change, negative = cytotoxicity: top concentration of the series differs between compounds. In outline: (§1)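 Kinetic, non-lysing viability readout. Seed HEK293 (600/well) with reagent, incubate 5 h at 37 C/5% CO2, pin 23 nL compound in DMSO, incubate at 37 C, read luminescence at 0, 8, 16, 24, 32, 40 h.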
The nature of test [2]: A CellTox Green Cytotoxicity Assay to monitor cytotoxicity in HepG2 cells - 0 hour (AID 1224882). Further: nearly all actives have a fitted effect of over 35% in size. A digest of the protocol:
(§2)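 Cytotoxicity was tracked as dead-cell DNA fluorescence in HepG2 cells treated with test compounds at 37 C; each time-point value comes from one kinetic series spanning 0, 8, 16, 24, 32 and 40 h.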

The nature of test [3]: A CellTox Green Cytotoxicity Assay to monitor cytotoxicity in HepG2 cells - 32 hour (AID 1224883). Further: nearly all actives have a fitted effect of over 50% in size. Further: potency means the concentration at half of the fitted maximal effect. In outline:
as §2

Test [4] can be described thus: qHTS RealTime-Glo MT Cell Viability Assay in HepG2 cells - 16 hour (AID 1224885). Further: nearly all actives have a fitted effect of over 50% in size. Further: potency means the concentration at half of the fitted maximal effect. A digest of the protocol: (§3)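 HepG2 cells (600/well) were dispensed with RealTime-Glo reagents, incubated 5 h at 37 °C, then treated with compounds in DMSO for up to 40 h. Nonlytic NanoLuc luminescence reflecting viable cells was read at each stated time point.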
(Quantitative high-throughput screening tests each substance at several concentrations.)

Test [5] is described as follows: qHTS RealTime-Glo MT Cell Viability Assay in HEK293 cells - 24 hour (AID 1224886). Further: nearly all actives have a fitted effect of over 50% in size. Further: potency means the concentration at half of the fitted maximal effect. On activity change, negative = cytotoxicity: top concentration of the series differs between compounds. A digest of the protocol:
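HEK293 cells seeded with NanoLuc/prosubstrate reagent, rested 5 h at 37 C, then dosed and kept at 37 C up to 40 h. Nonlytic real-time luminescence from viable cells read at 0, 8, 16, 24, 32 and 40 h.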

Test [6] in a line: qHTS RealTime-Glo MT Cell Viability Assay in HEK293 cells - 8 hour (AID 1224887). Further: nearly all actives have a fitted effect of over 50% in size. Further: potency means the concentration at half of the fitted maximal effect. On activity change, negative = cytotoxicity: top concentration of the series differs between compounds. A digest of the protocol:
as §1

A short description of test [7]: qHTS RealTime-Glo MT Cell Viability Assay in HepG2 cells - 0 hour (AID 1224889). Further: nearly all actives have a fitted effect of over 50% in size. A digest of the protocol: as §3
Test [8] in a line: A CellTox Green Cytotoxicity Assay to monitor cytotoxicity in HEK293 cells - 32 hour (AID 1224881). Further: nearly all actives have a fitted effect of over 40% in size. A digest of the protocol: (§4)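 Real-time, in one plate: 600 HEK293 cells/well with dead-cell DNA dye, pinned compound after 5 h, 37 C incubation over 40 h; viable cells give no appreciable fluorescence.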
A short description of test [9]: A CellTox Green Cytotoxicity Assay to monitor cytotoxicity in HEK293 cells - 8 hour (AID 1224884). Further: nearly all actives have a fitted effect of over 35% in size. A digest of the protocol:
as §4

A short description of test [10]: A CellTox Green Cytotoxicity Assay to monitor cytotoxicity in HEK293 cells - 16 hour (AID 1224888). Further: nearly all actives have a fitted effect of over 35% in size. A digest of the protocol:
as §4

A number with no mark means an inactive call. Records with an inconclusive call do not appear. Activity calls are given as the source filed them. The call rests on the fitted dose curve; in most records, active means well fitted curve in the direction sought with a large enough effect in the repeat runs; inconclusive means weak or mixed curves; inactive means no such curve, though single readings can be large; an effect the other way counts as inactive or inconclusive.
On the % scale 0 is the no-effect control and ±100 the full control effect.

On to `Nc1ccc(S(=O)(=O)O)c(N)c1`, for which the Potency entry in test [1], in [2], in [3], in test [4], in test [5] and in test [6] was “inactive” each time.

Take `Nc1nccs1`: the Potency result in test [1], in test [2], in [3], in test [4], in test [5] and in test [6] was “inactive” throughout. Further, the Potency entry in test [7] is “inactive”.

On to `CC(C)(C)C(=O)O`, for which the Potency result in test [8], in test [2], in test [3], in test [9], in test [4] and in test [5] was “inactive” each time. Moreover, the Potency entry in test [6] and in test [10] was “inactive” in each case.

As to `CC(C)CCCCCCOC(=O)CCCCC(=O)OCCCCCCC(C)C`, the Potency result in [1], in test [2], in test [3], in [9], in [4] and in test [5] was “inactive” each time. In addition, the Potency result in test [10] and in test [7] was “inactive” each time.

For `CCCCC1C(=O)N(c2ccccc2)N(c2ccc(O)cc2)C1=O` (stereo unspecified), the Potency result in [1], in test [2], in test [9], in test [10] and in [7] was “inactive” throughout. Further, the Potency in [3] is 10.7 µM (active).

As to `CC(C)=CC=O`, the Potency entry in test [8], in test [2], in test [3], in [9], in test [4] and in [5] was “inactive” throughout. In addition, the Potency result in test [6], in [10] and in test [7] was “inactive” throughout.

For the compound `CCCCCCCCCCCCCCCCBr`, the cytotoxicity increase is 0.813% [at 15.8 µM] in [8], -8.22% [at 15.8 µM] in test [3] and -1.67% [at 15.8 µM] in [9]. Besides, the cytotoxicity in [2] is -3.37% [at 15.8 µM]. Besides, the activity change, negative = cytotoxic in test [4] was 2.39% [at 15.8 µM]. The activity change, negative = cytotoxicity is 6% [at 15.8 µM] in test [5] and 3.99% [at 15.8 µM] in [6]. Also, in test [10], the activity change was 2.24% [at 15.8 µM, active compounds read high].

On to `Nc1nc(Cl)nc2c1ncn2[C@@H]1O[C@H](CO)[C@@H](O)[C@@H]1F`, for which the Potency result in test [8], in [2], in [3], in [9], in test [4] and in test [6] was “inactive” in each case. Also, the Potency result in [10] and in test [7] was “inactive” throughout. The Potency in [5] was 4.77 µM (active).

For the compound `C=CC(C)(O)CCCC(C)CCCC(C)CCCC(C)C` (stereo unspecified), the Potency result in test [8], in [2], in test [3], in [9], in test [4] and in test [5] was “inactive” in each case. The Potency entry in [6], in test [10] and in test [7] was “inactive” in each case.

On to `CC(=O)Oc1ccc2c(c1)CC[C@@H]1[C@@H]2CC[C@]2(C)[C@@H](O)CC[C@@H]12`, for which the Potency result in [1], in test [2], in [9], in test [4], in test [10] and in test [7] was “inactive” throughout.

Turning to `O=C(CCC1CCN(Cc2ccccc2)CC1)c1ccc2c(c1)NCCCC2`, the Potency result in test [1], in test [2], in test [9], in test [4], in [10] and in test [7] was “inactive” in each case. For the same compound, the Potency in test [5] and in test [6] was 9.52 µM (active) in each case.

Turning to `CC(C)C(=O)O`, the Potency entry in test [8], in [2], in [3], in test [9], in [4] and in [5] was “inactive” each time. In addition, the Potency entry in test [6], in [10] and in test [7] was “inactive” throughout.

On to `CC1=C(/C=C/C(C)=C\C=C\C(C)=C\C(=O)O)C(C)(C)CCC1`, for which the Potency entry in test [1], in test [9], in test [5], in test [10] and in test [7] was “inactive” throughout.

As for `OC/C(Br)=C(\Br)CO`, the Potency result in [1], in test [2], in [3], in test [9], in [4] and in [5] was “inactive” throughout. The Potency result in [6], in [10] and in test [7] was “inactive” throughout.

Take `CC1(C)C2=CCCC(C)(C)[C@]23CC[C@H]1C3`: the Potency in [1] is 24.5 µM (active). Further, the Potency result in test [2], in test [9], in test [4], in test [5], in [6] and in test [10] was “inactive” in each case.

Consider `Cc1cc2nc3ccc(=[N+](C)C)cc-3sc2cc1N`, for which the Potency result in test [8], in test [2], in test [3], in test [9] and in test [10] was “inactive” throughout. For the same compound, the values for the Potency in [4], in test [5] and in [6] were 9.52 µM (active), 2.68 µM (active) and 1.9 µM (active), respectively.

As for `CC(C)(C)C(=O)C(Oc1ccc(Cl)cc1)n1ccnc1` (stereo unspecified), the Potency entry in test [8], in [2], in test [3], in test [9], in [4] and in test [5] was “inactive” throughout. Besides, the Potency entry in test [6], in [10] and in [7] was “inactive” throughout.

For the compound `CCCCCCCCCCCC(=O)[O][Sn]([CH2]CCC)([CH2]CCC)[O]C(=O)CCCCCCCCCCC`, the Potency entry in [1], in test [2], in [9], in [6], in [10] and in [7] was “inactive” each time. Moreover, the Potency in test [5] is 7.56 µM (active).

Turning to `O=C(Nc1ccc([N+](=O)[O-])cc1)Nc1ccc([N+](=O)[O-])cc1`, the Potency result in test [1], in [2], in [9], in test [10] and in test [7] was “inactive” each time. The Potency in [5] was 8.49 µM (active).

For `NC(=O)Nc1ccc(Cl)cc1`, the Potency entry in test [1], in test [8], in test [9], in test [4], in [5] and in [10] was “inactive” each time. Moreover, the Potency entry in test [7] is “inactive”.

For the compound `CC1=NN(c2ccc(C(=O)O)cc2)C(=O)C1`, the Potency entry in test [8], in test [2], in test [3], in test [9], in test [4] and in [5] was “inactive” each time. For the same compound, the Potency entry in test [6], in [10] and in test [7] was “inactive” in each case.

Take `CC(C)CCCCCOC(=O)CCCCC(=O)OCCCCCC(C)C`: the Potency result in test [8], in test [2], in [3], in test [9], in test [4] and in [5] was “inactive” each time. Further, the Potency result in test [6], in test [10] and in [7] was “inactive” each time.

In the case of `CO/N=C1\CN(c2nc3c(cc2F)c(=O)c(C(=O)O)cn3C2CC2)CC1CN` (stereo unspecified), the Potency result in [8], in test [2], in test [3], in [9], in [4] and in test [5] was “inactive” in each case. The Potency entry in test [6], in [10] and in test [7] was “inactive” each time.

`O=C(c1ccc(O)cc1)c1ccc(Cl)cc1`: the Potency entry in test [1], in test [2], in test [9], in test [4] and in test [7] was “inactive” throughout. In addition, in [5], the Potency was 22.3 µM (active).

With `NC(=O)N(O)[C@@H]1C=C[C@H](Oc2cccc(Oc3ccc(F)cc3)c2)C1`, the Potency entry in test [1], in test [2], in test [9], in test [4] and in test [10] was “inactive” throughout. Moreover, the Potency is 38.9 µM (active) in [3] and 15.5 µM (active) in [5].

The values above are taken from PubChem BioAssay (Tox21).
